Composite z-score and z-score data for 8 compounds are collected here from PubChem BioAssay.

In experiment [1] the test system is Plasmodium falciparum Sir2 (PF13_0152, Sir2A). The experiment can be described thus: Plasmodium falciparum Sir2A binding compounds – biochemical, small-molecule microarray, 635 nm fluorescence, primary screen (AID 1098).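 Further: score merges spot fluorescence intensity with its signal-to-noise ratio.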 The following applies: fluorescence 635 nm, higher = more signal.
Experiment [2] in a line: probe aDKK1 binding to arrayed compounds – biochemical, biotinylated probe, 635/667 nm fluorescence, primary screen (AID 1099).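 Further: score merges 667nm spot fluorescence with signal to noise across triplicate slides.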 The following applies: small-molecule microarray, higher = more signal.
Experiment [3] in a line: probe aCHRDL2 binding to arrayed compounds – biochemical, biotinylated probe, 635/667 nm fluorescence, primary screen (AID 1100). The following applies: small-molecule microarray, higher = more signal.
Experiment [4] in a line: change in splice reporter luminescence, either direction, cell-based, HEK293, spliceosome inhibition project, primary screen (AID 1101).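 Further: HEK293 cells carrying a splicing-competent luciferase reporter gene; test concentration not given here.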 The following applies: HEK293 splicing luciferase reporter, 24 h, higher = more signal, called active from +8 up or from −8 down.
Experiment [5] deals with Fibroblast growth factor 10 (Homo sapiens) (UniProt O15520). The experiment can be described thus: compounds binding fibroblast growth factor 10 – biochemical, small-molecule microarray, 635 nm fluorescence, primary screen (AID 1102). The following applies: FGF10 binding, fluorescence 635 nm, higher = more signal.
Sequence of Fibroblast growth factor 10 (Homo sapiens) (O15520 whole entry, looked up): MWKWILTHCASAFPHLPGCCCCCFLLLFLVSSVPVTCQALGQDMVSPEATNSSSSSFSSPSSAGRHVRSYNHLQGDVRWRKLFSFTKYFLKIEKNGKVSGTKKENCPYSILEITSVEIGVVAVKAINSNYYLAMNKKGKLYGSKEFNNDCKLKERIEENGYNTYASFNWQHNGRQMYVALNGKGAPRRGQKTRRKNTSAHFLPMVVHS
Experiment [6] deals with glycogen synthase kinase-3 (GSK3A per assay name; protocol says GSK3B). The experiment can be described thus: compounds binding glycogen synthase kinase-3 – biochemical, small-molecule microarray, 635 nm fluorescence, GSK3A, primary screen (AID 1103). Further: the record names both GSK3A and GSK3B. The following applies: fluorescence 635 nm, higher = more signal.
The target in experiment [7] is Epidermal growth factor receptor (Homo sapiens) (UniProt P00533). The experiment can be described thus: compounds binding epidermal growth factor receptor – biochemical, small-molecule microarray, 635 nm fluorescence, primary screen (AID 1104).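 Further: score merges 667 nm emission intensity with spot signal to noise over triplicate slides.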 The following applies: EGFR binding, higher = more signal.
Sequence of Epidermal growth factor receptor (Homo sapiens) (P00533 whole entry, looked up): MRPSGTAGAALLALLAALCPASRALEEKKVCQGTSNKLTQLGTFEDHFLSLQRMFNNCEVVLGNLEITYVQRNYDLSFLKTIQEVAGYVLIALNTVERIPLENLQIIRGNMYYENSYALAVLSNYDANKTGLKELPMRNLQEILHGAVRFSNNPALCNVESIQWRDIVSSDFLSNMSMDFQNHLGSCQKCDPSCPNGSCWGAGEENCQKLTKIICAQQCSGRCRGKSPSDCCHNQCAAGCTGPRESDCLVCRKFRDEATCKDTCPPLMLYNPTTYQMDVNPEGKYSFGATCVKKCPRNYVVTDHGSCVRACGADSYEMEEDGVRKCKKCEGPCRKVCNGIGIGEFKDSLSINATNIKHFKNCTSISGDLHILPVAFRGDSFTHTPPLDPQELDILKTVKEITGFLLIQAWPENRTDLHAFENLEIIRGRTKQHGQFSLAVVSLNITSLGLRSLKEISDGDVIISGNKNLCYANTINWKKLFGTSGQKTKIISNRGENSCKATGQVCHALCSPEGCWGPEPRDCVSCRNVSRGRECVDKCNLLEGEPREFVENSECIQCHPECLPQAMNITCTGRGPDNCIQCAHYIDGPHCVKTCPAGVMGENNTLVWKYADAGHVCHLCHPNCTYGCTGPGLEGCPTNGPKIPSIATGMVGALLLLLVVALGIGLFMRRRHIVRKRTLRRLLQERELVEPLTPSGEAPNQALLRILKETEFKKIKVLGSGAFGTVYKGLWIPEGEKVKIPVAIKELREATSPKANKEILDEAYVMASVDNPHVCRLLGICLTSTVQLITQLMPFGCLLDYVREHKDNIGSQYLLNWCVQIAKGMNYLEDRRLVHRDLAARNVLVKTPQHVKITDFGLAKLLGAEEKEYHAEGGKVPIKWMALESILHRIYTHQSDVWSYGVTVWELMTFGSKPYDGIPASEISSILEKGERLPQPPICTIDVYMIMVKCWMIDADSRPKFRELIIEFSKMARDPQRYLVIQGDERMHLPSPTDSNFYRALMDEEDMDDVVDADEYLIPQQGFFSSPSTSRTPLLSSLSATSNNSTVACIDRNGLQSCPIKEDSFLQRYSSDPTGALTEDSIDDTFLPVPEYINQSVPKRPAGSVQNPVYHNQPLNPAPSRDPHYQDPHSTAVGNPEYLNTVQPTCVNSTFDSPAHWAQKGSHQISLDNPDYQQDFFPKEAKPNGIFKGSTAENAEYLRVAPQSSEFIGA
For experiment [8], the target named is Follistatin-related protein 3 (Homo sapiens) (UniProt O95633). Kind of experiment: compounds binding follistatin-related protein 3 – biochemical, small-molecule microarray, 635 nm fluorescence, primary screen (AID 1105).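 Further: score merges emission near 667 nm and signal to noise per printed spot across three slides.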 The following applies: FSTL3 binding, higher = more signal.
Sequence of Follistatin-related protein 3 (Homo sapiens) (O95633 whole entry, looked up): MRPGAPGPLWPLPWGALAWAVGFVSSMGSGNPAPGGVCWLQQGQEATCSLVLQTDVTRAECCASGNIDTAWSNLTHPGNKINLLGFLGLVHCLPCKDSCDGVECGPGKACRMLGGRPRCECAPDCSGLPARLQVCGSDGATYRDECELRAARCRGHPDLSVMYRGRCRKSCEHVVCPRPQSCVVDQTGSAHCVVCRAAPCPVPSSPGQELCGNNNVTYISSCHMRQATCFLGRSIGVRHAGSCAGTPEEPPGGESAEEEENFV
Experiment [9] concerns the target Dickkopf-related protein 1 (Homo sapiens) (UniProt O94907). The experiment can be described thus: small molecules binding DKK1 protein – biochemical, small-molecule microarray, 635 nm fluorescence scan, primary screen (AID 1106).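 Further: score merges emission near 667 nm with signal to noise over three replicate slides.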 The following applies: higher = more signal.
Experiment [10] relates to Inhibin beta A chain (activin A). The experiment can be described thus: small molecules binding activin A – biochemical, small-molecule microarray, 635 nm fluorescence scan, primary screen (AID 1107).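 Further: mouse activin A protein probed at 4.33 µg/mL on printed slides; score merges bound-protein fluorescence near 667 nm with spot signal-to-noise.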 The following applies: INHBA, higher = more signal.
Experiment [11] has as its system Human papillomavirus type 1a protein E7 (residues 44-93). Kind of experiment: small molecules binding HPV E7 44-93 – biochemical, small-molecule microarray, residues 44-93, 635 nm fluorescence, primary screen (AID 1108).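 Further: E7 fragment applied at 1 µg/mL in TBST for 1 h at 4 C; score combines spot fluorescence with its signal to noise ratio.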 The following applies: fluorescence 635 nm, higher = more signal.
The nature of experiment [12]: hepatitis C replication reporter changes, two-sided – Huh7 cells, luciferase reporter, HCV replication inhibitor project, primary screen (AID 1109).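 Further: huh7 hepatoma cells harbouring a luciferase neomycin HCV replicon reporter; luciferase luminescence as measure of HCV replicon replication; test concentration not given here.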 The following applies: Huh7 HCV replicon luciferase reporter, 48 h; higher = more signal. In general terms: Reporter assays use an easily measured gene product as a stand-in for the process of interest.
The target in experiment [13] is Left-right determination factor 2 (Homo sapiens) (UniProt O00292). The experiment can be described thus: small molecules binding LEFTY2 protein – biochemical, small-molecule microarray, 635 nm fluorescence scan, primary screen (AID 1110). The following applies: higher = more signal.
Sequence of Left-right determination factor 2 (Homo sapiens) (O00292 whole entry, looked up): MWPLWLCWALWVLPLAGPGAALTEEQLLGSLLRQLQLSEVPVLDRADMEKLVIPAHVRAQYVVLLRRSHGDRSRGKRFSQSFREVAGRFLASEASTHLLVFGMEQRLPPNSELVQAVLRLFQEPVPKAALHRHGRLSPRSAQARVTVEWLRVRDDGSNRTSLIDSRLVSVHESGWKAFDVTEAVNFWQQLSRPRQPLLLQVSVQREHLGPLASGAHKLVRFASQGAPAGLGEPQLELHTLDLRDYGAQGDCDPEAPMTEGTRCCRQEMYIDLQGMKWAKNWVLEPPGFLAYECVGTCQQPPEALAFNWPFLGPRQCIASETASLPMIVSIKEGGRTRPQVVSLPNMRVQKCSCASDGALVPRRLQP
Experiment [14] has as its target Calmodulin-1 (Homo sapiens) (UniProt P0DP23). The experiment can be described thus: small molecules binding calmodulin-1 with EGTA – biochemical, small-molecule microarray, Cy5-labelled CALM1, profiling panel (AID 1111).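 Further: labelled calmodulin applied in Tris saline Tween buffer holding calcium plus EGTA and DTT.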 The following applies: Cy5-CALM1 binding fluorescence, higher = more signal.
The target is the same in experiment [15]. Kind of experiment: small molecules binding Ca-loaded calmodulin-1 – biochemical, small-molecule microarray, Cy5-labelled CALM1, plus calcium, artefact control for SMM control-protein annotation, profiling panel (AID 1112).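 Further: score merges spot fluorescence with signal to noise from triplicate slides.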 The following applies: Cy5-CALM1 binding fluorescence, higher = more signal.
Experiment [16] can be described thus: probe aWnt5a binding to arrayed compounds – biochemical, biotinylated probe, 635/667 nm fluorescence, primary screen (AID 1113).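 Further: score merges 667 nm fluorescence intensity with signal-to-noise per printed feature.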 The following applies: small-molecule microarray, higher = more signal.
The nature of experiment [17]: probe aShh binding to arrayed compounds – biochemical, biotinylated probe, 635/667 nm fluorescence, primary screen (AID 1114).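 Further: probe is biotin-labelled aShh protein from a stem cell growth factor screen; measures binding of labelled protein to compounds printed on the slide; score merges feature fluorescence at 667 nm with signal-to-noise.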 The following applies: small-molecule microarray, higher = more signal.
Experiment [18] is described as follows: probe aNog binding to arrayed compounds – biochemical, biotinylated probe, 635/667 nm fluorescence, primary screen (AID 1115).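 Further: probe is biotinylated aNog protein used at 0.15 µg/mL for 1 h at 4 C; z-score combines 667 nm fluorescence of each spot with its signal to noise.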 The following applies: small-molecule microarray, higher = more signal.
Experiment [19] deals with Torsin-1A-interacting protein 1 (Homo sapiens) (UniProt Q5JTV8). The experiment can be described thus: compound microarray binding of lysate hLAP1 – cell lysate, small-molecule microarray, COS7 lysate, 635/667 nm fluorescence, primary screen (AID 1116). The following applies: 635 nm fluorescence, higher = more signal.
Sequence of Torsin-1A-interacting protein 1 (Homo sapiens) (Q5JTV8 whole entry, looked up): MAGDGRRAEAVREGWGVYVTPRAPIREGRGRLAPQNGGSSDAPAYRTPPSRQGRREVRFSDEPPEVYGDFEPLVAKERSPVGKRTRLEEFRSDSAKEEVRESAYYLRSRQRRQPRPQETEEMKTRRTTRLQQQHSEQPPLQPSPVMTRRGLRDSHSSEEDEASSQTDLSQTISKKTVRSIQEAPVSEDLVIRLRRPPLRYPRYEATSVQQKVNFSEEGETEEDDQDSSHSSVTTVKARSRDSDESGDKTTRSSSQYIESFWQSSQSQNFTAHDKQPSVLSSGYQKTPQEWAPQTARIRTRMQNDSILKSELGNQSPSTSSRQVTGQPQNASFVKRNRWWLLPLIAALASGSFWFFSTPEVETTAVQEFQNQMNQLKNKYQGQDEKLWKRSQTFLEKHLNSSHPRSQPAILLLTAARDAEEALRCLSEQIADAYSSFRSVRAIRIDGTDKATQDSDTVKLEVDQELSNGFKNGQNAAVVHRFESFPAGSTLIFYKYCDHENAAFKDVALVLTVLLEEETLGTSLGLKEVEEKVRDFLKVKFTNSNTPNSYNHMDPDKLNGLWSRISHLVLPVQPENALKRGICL
The target of experiment [20] is Alpha-bungarotoxin (Bungarus multicinctus) (UniProt P60615). Kind of experiment: compounds binding labelled alpha-BTX control protein – biochemical, small-molecule microarray, Alexa647 label, 635/667 nm fluorescence, artefact control for SMM control protein annotation, profiling panel (AID 1117). The following applies: alpha-BTX-A647 binding fluorescence, higher = more signal.
Sequence of Alpha-bungarotoxin (Bungarus multicinctus) (P60615 whole entry, looked up): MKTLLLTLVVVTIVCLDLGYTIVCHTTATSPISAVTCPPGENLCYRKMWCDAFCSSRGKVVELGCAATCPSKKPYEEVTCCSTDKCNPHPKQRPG

Activity calls are given as the source filed them.

Sequence of Dickkopf-related protein 1 (Homo sapiens) (O94907 whole entry, looked up): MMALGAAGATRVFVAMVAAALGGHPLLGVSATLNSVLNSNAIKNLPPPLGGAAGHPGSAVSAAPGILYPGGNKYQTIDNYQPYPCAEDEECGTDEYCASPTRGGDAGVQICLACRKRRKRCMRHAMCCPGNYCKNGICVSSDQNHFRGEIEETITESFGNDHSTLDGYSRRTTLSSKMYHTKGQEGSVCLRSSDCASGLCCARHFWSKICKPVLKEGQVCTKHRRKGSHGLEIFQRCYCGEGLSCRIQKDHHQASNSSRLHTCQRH

As for `COC(=O)[C@@]1(Cc2ccc(F)cc2)[C@@H]2[C@@H](CC(=O)[C@H]2CC(=O)C(=O)N(C)C)CN1C(=O)c1ccccc1`, the composite z-score in [1] came out at 0.532; in experiment [2] it was 1.21; in experiment [3], 1.19; in [5], 0.849; in experiment [6] it was 1.09; in experiment [7] it was 0.251. Moreover, the composite z-score in experiment [8] was 1.32; in experiment [9], -0.598; in experiment [10] it was 0.793; in [11], 1.44; in [13] it was -0.211; in experiment [14], 1.29. Moreover, the composite z-score in experiment [15] came out at 0.352; in experiment [16], 0.24; in experiment [17], 0.522; in [18], 1.41; in experiment [19], 1.08; in [20], 1.15. Moreover, the figures for the z-score in [4] and in experiment [12] were -0.191 (inactive) and -2.53, respectively.

Turning to `COCCOC(=O)N1C(=O)[C@@]2(c3cc(C#Cc4ccc(OC)cc4)ccc31)[C@H](C(=O)N1CCCCCCC1)[C@H]1C(=O)O[C@H](c3ccccc3)[C@H](c3ccccc3)N1[C@@H]2c1ccc(OCCO)cc1`, the composite z-score came to 1.37 in experiment [1]; 2.34 in experiment [2]; 1.45 in experiment [3]; 1.7 in experiment [5]; 1.33 in experiment [6]; 1.13 in experiment [7]. Moreover, the composite z-score in experiment [8] was found to be 1.45; in experiment [9] it was 1.76; in experiment [10] it was 1.58; in experiment [11] it was 0.114; in experiment [13], 1.47; in experiment [14] it was 1.88. Moreover, the composite z-score in [15] amounted to 1.2; in experiment [16], 0.543; in experiment [17], 2.15; in experiment [18] it was 2.9; in experiment [19], 2.98; in [20], 1.14. For the same compound, the z-score was -0.16 (inactive) in experiment [4] and -1.7 in experiment [12].

Turning to `CN(C)C(=O)[C@@]1(Cc2ccccc2)N=C(c2ccc(OCCCO)cc2)O[C@H]1c1ccccc1N=[N+]=[N-]`, the composite z-score in experiment [1] is 1.36; in [2] it was 0.898; in [3], 0.914; in experiment [5], 1.36; in experiment [6], 1.26; in [7], 0.189. Also, the composite z-score in [8] was 0.843; in experiment [9] it was -0.237; in experiment [10] it was 0.994; in experiment [11], 1.42; in [13] it was -0.0506; in [14], 1.09. For the same compound, the composite z-score is 0.0779 in experiment [15]; 0.178 in experiment [16]; -0.0146 in experiment [17]; -0.482 in [18]; 0.491 in experiment [19]; 0.567 in [20]. Moreover, the z-score in experiment [4] is -1.26 (inactive); in experiment [12], -2.79.

As to `COc1ccc(C(=O)Nc2ccc(CN3C(=O)[C@@]4(O[C@@H](CCn5cc([C@H](O)c6ccccc6)nn5)[C@H]([Si](C)(C)c5ccc(OC)cc5)[C@H]4C)c4ccccc43)cc2)cc1`, the composite z-score in [1] is 0.834; in [2], -0.0682; in experiment [3], 0.512; in [5] it was -0.0022; in [6], 0.054; in experiment [7], -0.591. Also, the composite z-score was 0.183 in experiment [8]; -0.347 in experiment [9]; 0.975 in [10]; 1.26 in [11]; -0.553 in experiment [13]; 0.168 in experiment [14]. Also, the composite z-score in [15] was -0.0823; in experiment [16], -0.0896; in [17], -0.0337; in experiment [18], 0.103; in experiment [19], 0.485; in experiment [20], 0.572. The z-score in [4] was -1.06 (inactive); in experiment [12], -4.67.

Consider `O=C1O[C@H](c2ccccc2)[C@H](c2ccccc2)N2[C@H]1[C@@H](C(=O)O)[C@]1(C(=O)Nc3ccc(C#CCCO)cc31)[C@H]2c1ccc(O)cc1`, for which the composite z-score in experiment [1] is 0.218; in experiment [2], 1.13; in experiment [3], 1.14; in experiment [5], -0.378; in experiment [6], -0.222; in [7], -0.289. In addition, the composite z-score in [8] is -0.321; in experiment [9], -0.572; in experiment [10], 1.18; in [11] it was -0.038; in [13], -0.603; in experiment [14] it was 0.415. In addition, the composite z-score in experiment [15] is 0.869; in experiment [16], 0.0044; in experiment [17], -0.0324; in [18] it was 1.08; in experiment [19], 0.846; in experiment [20], 0.0639. The results for the z-score in experiment [4] and in experiment [12] were -0.765 (inactive) and 0.101, respectively.

With `CCCC=C(CCC)[C@@H](NS(=O)(=O)c1cccs1)c1ccc(C(=O)OC)cc1`, the composite z-score is 0.565 in experiment [1]; 0.922 in experiment [2]; 1.18 in [3]; 0.77 in experiment [5]; 1.19 in experiment [6]; -0.122 in [7]. Also, the composite z-score was 0.622 in experiment [8]; -0.569 in [9]; -0.0034 in experiment [10]; 1.37 in experiment [11]; -0.452 in experiment [13]; 1.6 in [14]. In addition, the composite z-score in [15] was 0.85; in experiment [16], 0.105; in experiment [17], 0.605; in [18], 1.41; in experiment [19], 0.554; in experiment [20] it was 1.24. The z-score in experiment [4] was 3.75 (inactive); in experiment [12], -2.93.

In the case of `O=C1O[C@H](c2ccccc2)[C@H](c2ccccc2)N2[C@H]1[C@@H](C(=O)Nc1nc3ccccc3s1)[C@]1(C(=O)Nc3ccc(C#CC4(O)CCCCCC4)cc31)[C@H]2c1ccc(OCCO)cc1`, the composite z-score in experiment [1] amounted to 1.17; in [2], 0.507; in experiment [3], 0.531; in experiment [5], 1.24; in [6], 1.02; in experiment [7] it was 0.662. In addition, the composite z-score amounted to 0.714 in experiment [8]; 0.525 in experiment [9]; 0.523 in experiment [10]; 0.877 in experiment [11]; 0.426 in experiment [13]; 1.91 in experiment [14]. Besides, the composite z-score in experiment [15] is 0.0521; in experiment [16], -0.0381; in [17] it was -0.0446; in experiment [18] it was 0.287; in experiment [19], 1.55; in experiment [20] it was 1.77. Moreover, the z-score was 0.053 (inactive) in experiment [4] and -2.09 in experiment [12].

`C=CCOC(=O)[C@H]1[C@@H]2C(=O)O[C@@H](c3ccccc3)[C@@H](c3ccccc3)N2[C@@H](c2ccc(OCCOC(=O)[C@H]3C[C@H]4C(=O)N[C@@H](CC(C)C)C(=O)N4[C@H]3c3ccc(O)cc3)cc2)[C@]12C(=O)Nc1ccc(I)cc12`: the composite z-score is 1.5 in experiment [1]; -0.271 in experiment [2]; -0.3 in experiment [3]; 1.4 in experiment [5]; 1.3 in experiment [6]; 0.748 in experiment [7]. The composite z-score amounted to 1.15 in experiment [8]; 1.23 in experiment [9]; 0.12 in [10]; 1.41 in experiment [11]; 0.644 in experiment [13]; 0.321 in experiment [14]. Moreover, the composite z-score in experiment [15] is -0.388; in [16] it was 0.0597; in [17], 0.0469; in [18] it was 0.13; in [19], 1.78; in [20], 1.82. Further, the figures for the z-score in experiment [4] and in [12] were -0.281 (inactive) and -0.86, respectively.
